Results: the supplement of paper PMC10849652
Targets with a hit are over-represented here; the source holds about 7,900 in all. About 0.6% of all pairs of compound and target were hits.

Each target was assayed with c1cn2cc(-c3ccc4cn[nH]c4c3)nc(Nc3ccc(N4CCOCC4)cc3)c2n1 [entospletinib] (assay: log2 fold change, soluble protein after heating vs DMSO (PISA); higher = thermal stabilisation; K562 cells, 10 uM, 30 min; active = over 0.2 and 3.5 SD of the protein, either way, in both replicates (recomputed)).
Summary of the method: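 For each measurement, 10 μM compound was applied for 30 min to K562 cells at 2×10^6 cells/mL. Aliquots were heated for 3 min across 48°C-58°C, pooled, and extracted in PBS with 0.5% NP-40 at 4°C; the supernatant after 21,000xg for 90 min was soluble protein. This was quantified by TMTpro 16plex LC-MS/MS with channel sums equalised, and thermal stability was reported relative to control samples from duplicates, on a log2 fold-change scale.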

Sequence of UniProt P13473 (P13473 whole entry, looked up): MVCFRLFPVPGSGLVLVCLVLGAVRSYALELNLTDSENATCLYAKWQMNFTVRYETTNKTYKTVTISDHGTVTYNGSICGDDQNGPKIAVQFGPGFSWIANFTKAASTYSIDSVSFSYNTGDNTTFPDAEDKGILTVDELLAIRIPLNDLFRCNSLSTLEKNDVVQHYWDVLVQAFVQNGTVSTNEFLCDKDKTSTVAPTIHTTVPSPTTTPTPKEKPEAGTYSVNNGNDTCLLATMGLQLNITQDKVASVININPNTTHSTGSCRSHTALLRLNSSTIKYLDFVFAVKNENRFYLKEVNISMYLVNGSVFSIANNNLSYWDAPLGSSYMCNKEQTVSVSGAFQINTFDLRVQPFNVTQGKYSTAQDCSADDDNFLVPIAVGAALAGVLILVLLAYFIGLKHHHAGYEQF
Sequence of UniProt Q8IWA4 (Q8IWA4 whole entry, looked up): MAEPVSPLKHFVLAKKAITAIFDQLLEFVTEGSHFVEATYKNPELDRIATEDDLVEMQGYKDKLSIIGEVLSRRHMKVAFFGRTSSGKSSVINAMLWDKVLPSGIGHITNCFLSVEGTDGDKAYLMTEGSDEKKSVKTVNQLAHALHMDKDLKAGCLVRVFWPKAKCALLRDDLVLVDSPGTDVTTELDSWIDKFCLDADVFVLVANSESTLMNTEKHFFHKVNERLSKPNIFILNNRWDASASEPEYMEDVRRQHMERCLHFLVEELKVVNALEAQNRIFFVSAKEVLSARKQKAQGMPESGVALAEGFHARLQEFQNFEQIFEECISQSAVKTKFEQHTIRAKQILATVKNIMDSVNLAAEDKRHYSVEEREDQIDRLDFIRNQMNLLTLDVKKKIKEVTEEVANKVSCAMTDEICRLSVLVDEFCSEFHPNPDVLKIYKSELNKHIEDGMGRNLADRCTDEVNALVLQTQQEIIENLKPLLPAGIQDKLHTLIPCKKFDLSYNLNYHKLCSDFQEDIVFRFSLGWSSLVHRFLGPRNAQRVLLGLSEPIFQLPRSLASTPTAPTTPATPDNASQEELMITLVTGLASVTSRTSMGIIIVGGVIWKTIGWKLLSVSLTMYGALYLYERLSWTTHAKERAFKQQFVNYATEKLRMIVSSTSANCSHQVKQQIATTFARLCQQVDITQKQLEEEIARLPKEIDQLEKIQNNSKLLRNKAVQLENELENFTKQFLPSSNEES
Sequence of UniProt A1L0T0 (A1L0T0 whole entry, looked up): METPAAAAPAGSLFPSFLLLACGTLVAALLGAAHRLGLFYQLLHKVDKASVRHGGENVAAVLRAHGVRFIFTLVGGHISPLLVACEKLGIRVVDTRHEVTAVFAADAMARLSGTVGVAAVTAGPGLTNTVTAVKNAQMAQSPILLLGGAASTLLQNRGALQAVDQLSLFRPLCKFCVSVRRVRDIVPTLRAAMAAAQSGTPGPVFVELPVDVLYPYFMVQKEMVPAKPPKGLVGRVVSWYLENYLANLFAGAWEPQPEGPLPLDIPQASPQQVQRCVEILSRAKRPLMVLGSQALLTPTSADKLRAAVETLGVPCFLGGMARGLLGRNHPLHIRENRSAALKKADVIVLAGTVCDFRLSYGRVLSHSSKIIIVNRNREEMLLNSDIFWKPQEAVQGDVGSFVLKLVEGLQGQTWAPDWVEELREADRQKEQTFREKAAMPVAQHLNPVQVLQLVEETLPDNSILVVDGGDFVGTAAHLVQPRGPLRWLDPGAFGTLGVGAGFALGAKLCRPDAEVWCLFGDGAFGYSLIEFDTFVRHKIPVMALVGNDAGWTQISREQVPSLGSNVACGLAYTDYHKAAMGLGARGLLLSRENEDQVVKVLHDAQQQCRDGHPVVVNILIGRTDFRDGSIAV
Sequence of UniProt Q9H3U5 (Q9H3U5 whole entry, looked up): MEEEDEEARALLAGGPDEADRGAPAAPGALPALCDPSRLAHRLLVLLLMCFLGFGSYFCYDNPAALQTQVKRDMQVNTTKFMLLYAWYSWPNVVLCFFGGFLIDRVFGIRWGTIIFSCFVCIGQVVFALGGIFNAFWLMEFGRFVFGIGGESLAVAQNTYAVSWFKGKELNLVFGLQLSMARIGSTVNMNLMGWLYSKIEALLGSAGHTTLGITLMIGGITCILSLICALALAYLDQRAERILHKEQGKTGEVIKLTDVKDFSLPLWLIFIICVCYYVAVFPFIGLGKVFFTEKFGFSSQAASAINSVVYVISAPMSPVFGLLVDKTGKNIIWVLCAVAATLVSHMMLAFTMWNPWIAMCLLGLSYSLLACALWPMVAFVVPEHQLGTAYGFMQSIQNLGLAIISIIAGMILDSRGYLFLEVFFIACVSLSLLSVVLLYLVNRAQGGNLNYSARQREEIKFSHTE
Sequence of UniProt P27448 (P27448 whole entry, looked up): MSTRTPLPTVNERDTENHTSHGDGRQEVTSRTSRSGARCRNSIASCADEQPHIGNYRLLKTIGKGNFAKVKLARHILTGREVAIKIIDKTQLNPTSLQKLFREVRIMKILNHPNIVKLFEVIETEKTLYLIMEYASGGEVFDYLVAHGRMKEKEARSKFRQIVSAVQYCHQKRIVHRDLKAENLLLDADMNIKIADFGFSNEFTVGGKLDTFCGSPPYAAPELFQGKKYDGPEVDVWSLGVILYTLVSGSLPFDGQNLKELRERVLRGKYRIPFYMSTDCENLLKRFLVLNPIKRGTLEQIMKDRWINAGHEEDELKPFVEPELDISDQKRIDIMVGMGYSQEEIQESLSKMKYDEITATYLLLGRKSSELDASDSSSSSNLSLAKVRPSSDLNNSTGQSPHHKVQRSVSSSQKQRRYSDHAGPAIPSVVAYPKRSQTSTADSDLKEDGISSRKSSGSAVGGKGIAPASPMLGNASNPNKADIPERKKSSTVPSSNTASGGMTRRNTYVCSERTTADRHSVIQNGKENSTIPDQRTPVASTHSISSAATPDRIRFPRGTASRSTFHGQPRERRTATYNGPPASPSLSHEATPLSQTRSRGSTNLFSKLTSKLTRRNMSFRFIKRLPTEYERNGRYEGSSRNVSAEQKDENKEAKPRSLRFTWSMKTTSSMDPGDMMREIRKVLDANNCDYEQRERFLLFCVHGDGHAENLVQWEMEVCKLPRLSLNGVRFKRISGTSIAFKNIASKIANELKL
Sequence of UniProt Q9NUN5 (Q9NUN5 whole entry, looked up): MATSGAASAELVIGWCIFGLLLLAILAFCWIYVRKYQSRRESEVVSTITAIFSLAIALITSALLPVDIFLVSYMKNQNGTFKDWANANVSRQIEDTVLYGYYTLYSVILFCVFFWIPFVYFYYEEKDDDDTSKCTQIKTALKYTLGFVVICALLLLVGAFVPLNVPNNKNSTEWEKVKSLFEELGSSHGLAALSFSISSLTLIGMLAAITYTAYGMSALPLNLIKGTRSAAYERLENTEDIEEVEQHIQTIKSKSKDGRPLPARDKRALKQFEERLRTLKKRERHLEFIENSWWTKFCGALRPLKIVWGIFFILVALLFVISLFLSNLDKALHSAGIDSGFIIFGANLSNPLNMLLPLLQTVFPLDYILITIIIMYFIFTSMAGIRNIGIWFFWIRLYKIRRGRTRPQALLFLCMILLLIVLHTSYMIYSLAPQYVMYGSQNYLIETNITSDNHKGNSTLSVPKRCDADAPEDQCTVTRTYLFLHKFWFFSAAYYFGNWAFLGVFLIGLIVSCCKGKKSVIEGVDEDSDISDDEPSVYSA
Sequence of UniProt Q8WWC4 (Q8WWC4 whole entry, looked up): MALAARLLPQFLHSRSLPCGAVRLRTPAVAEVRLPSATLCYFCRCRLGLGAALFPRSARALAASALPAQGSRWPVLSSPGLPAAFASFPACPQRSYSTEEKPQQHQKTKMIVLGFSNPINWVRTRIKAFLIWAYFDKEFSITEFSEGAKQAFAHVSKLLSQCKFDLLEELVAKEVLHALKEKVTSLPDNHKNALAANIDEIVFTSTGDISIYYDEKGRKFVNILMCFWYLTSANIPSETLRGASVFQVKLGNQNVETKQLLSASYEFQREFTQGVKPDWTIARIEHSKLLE
Sequence of UniProt P02545 (P02545 whole entry, looked up): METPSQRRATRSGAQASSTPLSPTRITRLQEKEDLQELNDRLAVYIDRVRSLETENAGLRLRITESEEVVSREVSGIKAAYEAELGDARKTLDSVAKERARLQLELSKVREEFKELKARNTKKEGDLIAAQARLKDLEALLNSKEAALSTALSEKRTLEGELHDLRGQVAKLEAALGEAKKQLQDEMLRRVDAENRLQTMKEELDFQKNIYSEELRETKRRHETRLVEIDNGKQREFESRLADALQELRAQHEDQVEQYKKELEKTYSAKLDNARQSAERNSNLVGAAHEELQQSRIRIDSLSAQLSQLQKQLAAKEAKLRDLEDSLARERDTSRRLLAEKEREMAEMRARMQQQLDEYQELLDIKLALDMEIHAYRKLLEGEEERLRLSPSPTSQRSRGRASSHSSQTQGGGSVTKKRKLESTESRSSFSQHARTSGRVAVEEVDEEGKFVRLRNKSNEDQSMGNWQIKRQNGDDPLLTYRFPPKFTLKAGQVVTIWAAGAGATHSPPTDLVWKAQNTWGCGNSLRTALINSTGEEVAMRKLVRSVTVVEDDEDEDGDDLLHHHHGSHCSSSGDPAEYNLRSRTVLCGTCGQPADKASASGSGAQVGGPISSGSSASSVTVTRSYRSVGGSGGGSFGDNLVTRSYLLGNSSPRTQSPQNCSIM
Sequence of UniProt Q6N075 (Q6N075 whole entry, looked up): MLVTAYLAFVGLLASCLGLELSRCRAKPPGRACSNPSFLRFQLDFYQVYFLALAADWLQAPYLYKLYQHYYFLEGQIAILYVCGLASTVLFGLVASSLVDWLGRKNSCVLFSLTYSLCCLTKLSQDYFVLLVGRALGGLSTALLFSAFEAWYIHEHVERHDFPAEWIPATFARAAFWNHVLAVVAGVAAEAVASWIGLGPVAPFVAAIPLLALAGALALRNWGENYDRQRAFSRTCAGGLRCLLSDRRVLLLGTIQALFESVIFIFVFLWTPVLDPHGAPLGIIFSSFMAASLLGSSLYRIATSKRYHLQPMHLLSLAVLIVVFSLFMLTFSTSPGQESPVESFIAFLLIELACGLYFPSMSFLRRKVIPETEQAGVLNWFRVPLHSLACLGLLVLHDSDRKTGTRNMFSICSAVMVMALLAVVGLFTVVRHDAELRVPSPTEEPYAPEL

log2 fold change, inactive:
LMNA (UniProt P02545) -0.025, ILVBL (UniProt A1L0T0) -0.028, MFN1 (UniProt Q8IWA4) -0.028, LONP2 (UniProt Q86WA8) -0.001, MFSD5 isoform 2 (UniProt Q6N075) -0.005, MFSD1 isoform 6 (UniProt Q9H3U5) 0.013, LPCAT3 (UniProt Q6P1A2) 0.012, KDM5D isoform 3 (UniProt Q9BY66) -0.056, MAP3K20 (UniProt Q9NYL2) -0.007, MAP4K5 (UniProt Q9Y4K4) -0.065, LAMP2 isoform 2 (UniProt P13473) 0.033, LMBRD1 (UniProt Q9NUN5) -0.03, MAIP1 (UniProt Q8WWC4) -0.003, MAGI1 (UniProt Q96QZ7) 0, MARK3 (UniProt P27448) -0.024, KPNA6 (UniProt O60684) -0.021, MDN1 (UniProt Q9NU22) -0.123, MFSD11 (UniProt O43934) 0.109, MAP4 isoform 5 (UniProt P27816) -0.07, LNPK (UniProt Q9C0E8) 0.01, MED16 (UniProt Q9Y2X0) 0.014, LSR (UniProt Q86X29) -0.006, JMJD6 isoform 3 (UniProt Q6NYC1) 0.006
